In PubChem BioAssay AID1159580 (chemical genetic matrix, 2015):
Out of some 5,500 compounds screened, about 2,000 (36%) were called active. Not shown: some 18% with an inconclusive outcome. Rule as the data show it: active = normalized growth mostly below about 0.91 (no sharp cut-off); inconclusive = no clear call, values can overlap the other calls; inactive = mostly above about 0.92. This is one part of the list.

Assay: chemical genetic growth profiling, strain panel (AID 1159580);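 also: tested at 20 µM; growth read once vehicle control cultures reached saturation at 30 °C; 1 = growth at the plate median or of vehicle wells; lower values mean less growth of the strain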
Conditions: S. cerevisiae deletion strains, growth OD

Measured: normalized growth

CC(C)COC(=O)OCN1C(=O)CN(CCN2CC(=O)N(COC(=O)OCC(C)C)C(=O)C2)CC1=O
inactive: locus YAL040C, strain CLN3, hits give low values 1.01 | locus YCL061C, strain MRC1 (second series), hits give low values 1.01 | locus YDR150W, strain NUM1, hits give low values 1.01 | locus YDR363W, strain ESC2, hits give low values 1.01 | locus YER002W, strain NOP16, hits give low values 0.997 | locus YGR078C, strain PAC10, hits give low values 1 | locus YJR075W, strain HOC1, hits give low values 1.01 | locus YMR307W, strain GAS1, hits give low values 1.01 | locus YNL175C, strain NOP13, hits give low values 1 | locus YNL197C, strain WHI3, hits give low values 0.999 | locus YNL224C, strain SQS1, hits give low values 0.996 | locus YNL322C, strain KRE1, hits give low values 1.01 | locus YOR083W, strain WHI5 (second series), hits give low values 1.01 | locus YPL055C, strain LGE1, hits give low values 1.03

CCCCCc1ccc(S(=O)(=O)Nc2ccc3c(c2)C(=O)OC3)cc1
active: locus YLR113W, strain HOG1, hits give low values 0.86
inactive: locus YAR019C, strain CDC15, hits give low values 0.991 | locus YBL105C, strain PKC1, hits give low values 0.994 | locus YBR135W, strain CKS1, hits give low values 0.981 | locus YBR136W, strain MEC1, hits give low values 0.982 | locus YBR160W, strain CDC28, hits give low values 0.984 | locus YDL017W, strain CDC7, hits give low values 0.985 | locus YDL028C, strain MPS1, hits give low values 0.983 | locus YDL101C, strain DUN1, hits give low values 0.998 | locus YDL108W, strain KIN28, hits give low values 0.982 | locus YDL132W, strain cdc53, hits give low values 0.985 | locus YDL214C, strain PRR2, hits give low values 0.948 | locus YDR052C, strain DBF4, hits give low values 0.998 | locus YDR054C, strain cdc34, hits give low values 0.974 | locus YDR226W, strain ADK1, hits give low values 0.987 | locus YDR477W, strain SNF1, hits give low values 0.972 | locus YER123W, strain YCK3, hits give low values 0.969 | locus YER133W, strain GLC7, hits give low values 0.951 | locus YFL009W, strain cdc4, hits give low values 0.981 | locus YFL029C, strain CAK1, hits give low values 0.983 | locus YFR003C, strain YPI1, hits give low values 0.987 | locus YFR019W, strain FAB1, hits give low values 0.975 | locus YFR028C, strain CDC14, hits give low values 0.985 | locus YGR040W, strain KSS1, hits give low values 0.949 | locus YGR052W, strain FMP48, hits give low values 1.03 | locus YGR092W, strain DBF2, hits give low values 0.992 | locus YHR030C, strain SLT2, hits give low values 0.997 | locus YHR079C, strain IRE1, hits give low values 0.977 | locus YHR082C, strain KSP1, hits give low values 1.02 | locus YHR205W, strain SCH9, hits give low values 0.963 | locus YIL147C, strain SLN1, hits give low values 0.983 | locus YJL095W, strain BCK1, hits give low values 0.967 | locus YJL128C, strain PBS2, hits give low values 0.944 | locus YJL157C, strain FAR1, hits give low values 0.953 | locus YJR016C, strain ILV3, hits give low values 0.977 | locus YJR066W, strain TOR1 (second series), hits give low values 0.937 | locus YJR066W, strain TOR1, hits give low values 1.02 | locus YKL048C, strain ELM1, hits give low values 0.967 | locus YKL067W, strain YNK1, hits give low values 0.959 | locus YKL101W, strain HSL1, hits give low values 0.933 | locus YKL193C, strain SDS22, hits give low values 0.978 | locus YKL203C, strain TOR2, hits give low values 1.02 | locus YLR133W, strain CKI1, hits give low values 0.963 | locus YLR403W, strain SFP1, hits give low values 0.938 | locus YML070W, strain DAK1, hits give low values 0.945 | locus YMR001C, strain CDC5, hits give low values 0.986 | locus YMR205C, strain PFK2 (second series), hits give low values 0.963 | locus YMR277W, strain FCP1, hits give low values 0.982 | locus YNL006W, strain LST8, hits give low values 0.99 | locus YNL020C, strain ARK1, hits give low values 0.966 | locus YNL161W, strain CBK1, hits give low values 0.978 | locus YNL183C, strain NPR1, hits give low values 0.964 | locus YNL207W, strain RIO2, hits give low values 0.967 | locus YNL222W, strain SSU72, hits give low values 0.978 | locus YNL307C, strain MCK1 (second series), hits give low values 0.979 | locus YOL078W, strain AVO1, hits give low values 0.979 | locus YOL136C, strain PFK27, hits give low values 0.948 | locus YOR061W, strain CKA2, hits give low values 0.976 | locus YOR119C, strain RIO1, hits give low values 1.01 | locus YOR231W, strain MKK1, hits give low values 0.917 | locus YOR329C, strain SCD5, hits give low values 0.985 | locus YPL031C, strain PHO85, hits give low values 0.966 | locus YPL153C, strain RAD53, hits give low values 0.951 | locus YPL204W, strain HRR25, hits give low values 0.942 | locus YPL209C, strain IPL1, hits give low values 0.981 | locus YPL256C, strain CLN2, hits give low values 0.923 | locus YPR025C, strain CCL1, hits give low values 0.983 | locus YPR106W, strain ISR1, hits give low values 0.971 | locus YPR111W, strain DBF20, hits give low values 0.954 | strain NNK1, hits give low values 0.976 | strain TSCII, hits give low values 0.988
